From PubChem BioAssay (NCI)
Compounds without any hit were thinned out: in the full panel of roughly 83,000, 20% have a hit.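 Plates (96-well) were seeded with cells, treated with compound at one concentration, and incubated for 48 hours before percent growth was determined.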 Active and inactive are the calls of the source. The calls were made as follows: active = growth percent below 10; inactive = the rest.

Legend:
Experiment in all cases: NCI-60 one-dose screen, 48 h (100 = growth as untreated, 0 = no growth, -100 = all killed)
Conditions in all cases: 10 µM unless noted
HCT-15 colon = system: HCT-15 colon
HT29 colon = system: HT29 colon
SNB-75 CNS = system: SNB-75 CNS
SNB-19 CNS = system: SNB-19 CNS
U251 CNS = system: U251 CNS
PC-3 prostate = system: PC-3 prostate
SK-MEL-5 melanoma = system: SK-MEL-5 melanoma
UACC-62 melanoma = system: UACC-62 melanoma
LOX IMVI melanoma = system: LOX IMVI melanoma
SK-MEL-28 melanoma = system: SK-MEL-28 melanoma
SK-MEL-2 melanoma = system: SK-MEL-2 melanoma
EKVX NSCLC = system: EKVX NSCLC
SN12C renal = system: SN12C renal
UO-31 renal = system: UO-31 renal
TK-10 renal = system: TK-10 renal
ACHN renal = system: ACHN renal
CAKI-1 renal = system: CAKI-1 renal
A498 renal = system: A498 renal
CCRF-CEM leukemia = system: CCRF-CEM leukemia
MOLT-4 leukemia = system: MOLT-4 leukemia

Measured: growth

O=[N+]([O-])c1ccccc1C(O)Cc1ccc2ccccc2n1 (stereo not given)
inactive: HCT-15 colon 105% | HT29 colon 112% | SNB-75 CNS 85.8% | SNB-19 CNS 101% | U251 CNS 96.9% | PC-3 prostate 95.5% | SK-MEL-5 melanoma 89.9% | UACC-62 melanoma 82.6% | LOX IMVI melanoma 93% | SK-MEL-28 melanoma 92.9% | SK-MEL-2 melanoma 108% | EKVX NSCLC 83.8% | SN12C renal 95.2% | UO-31 renal 66.6% | TK-10 renal 148% | ACHN renal 85.9% | CAKI-1 renal 88% | A498 renal 68%
active: CCRF-CEM leukemia -50.2% | MOLT-4 leukemia -6.33%

c1ccc2c(c1)nc(-n1ccnc1)c1nc3ccccc3n12
inactive: HCT-15 colon 82.7% | HT29 colon 74% | SNB-75 CNS 70% | SNB-19 CNS 42.8% | U251 CNS 61.5% | PC-3 prostate 68% | SK-MEL-5 melanoma 68.9% | UACC-62 melanoma 72% | LOX IMVI melanoma 71% | SK-MEL-28 melanoma 82.5% | SK-MEL-2 melanoma 88.7% | EKVX NSCLC 74.1% | SN12C renal 52.6% | UO-31 renal 46.1% | TK-10 renal 72.4% | ACHN renal 32.3% | CAKI-1 renal 56% | A498 renal 79.7% | CCRF-CEM leukemia 78% | MOLT-4 leukemia 74.9%

Cc1nn(Cc2ccccc2)cc1C(=O)Nc1sc2c(c1C(N)=O)CCC(=O)C2
active: ACHN renal 5.29% | CAKI-1 renal 5.49% | CCRF-CEM leukemia 9.5%
inactive: HCT-15 colon 13.6% | HT29 colon 13.1% | SNB-75 CNS 54.5% | SNB-19 CNS 63% | U251 CNS 23.2% | PC-3 prostate 15.6% | SK-MEL-5 melanoma 28.8% | UACC-62 melanoma 13.9% | LOX IMVI melanoma 17.2% | SK-MEL-28 melanoma 29.8% | SK-MEL-2 melanoma 74.5% | EKVX NSCLC 54.9% | SN12C renal 15.5% | UO-31 renal 11.8% | TK-10 renal 15.5% | A498 renal 108% | MOLT-4 leukemia 16.5%

O=C(O)c1ccccc1C(=O)Nc1ccc(Cl)cc1
inactive: HCT-15 colon 98.5% | HT29 colon 104% | SNB-75 CNS 95.8% | SNB-19 CNS 102% | U251 CNS 89.9% | PC-3 prostate 96.6% | SK-MEL-5 melanoma 93.9% | UACC-62 melanoma 48.8% | LOX IMVI melanoma 63.8% | SK-MEL-28 melanoma 96.7% | SK-MEL-2 melanoma 102% | EKVX NSCLC 96.2% | SN12C renal 102% | UO-31 renal 84.6% | TK-10 renal 93.3% | ACHN renal 94.9% | CAKI-1 renal 74.1% | A498 renal 108% | CCRF-CEM leukemia 110% | MOLT-4 leukemia 71.2%

CNC1(C#N)CCN(Cc2ccccc2)CC1
inactive: HCT-15 colon 104% | HT29 colon 102% | SNB-75 CNS 81.5% | SNB-19 CNS 99.8% | U251 CNS 108% | PC-3 prostate 97.6% | SK-MEL-5 melanoma 116% | UACC-62 melanoma 92.5% | LOX IMVI melanoma 102% | SK-MEL-28 melanoma 136% | SK-MEL-2 melanoma 93.2% | EKVX NSCLC 90.2% | SN12C renal 93.9% | UO-31 renal 80.9% | TK-10 renal 272% | ACHN renal 101% | CAKI-1 renal 72.7% | A498 renal 110% | CCRF-CEM leukemia 108% | MOLT-4 leukemia 170%

CS(=O)(=O)c1ccc(N/N=C/c2c(-c3ccc(S(C)(=O)=O)cc3)[nH]c3ccc(F)cc23)cc1
active: SK-MEL-5 melanoma -35.4% | LOX IMVI melanoma 3.68% | SK-MEL-2 melanoma 3.8% | CCRF-CEM leukemia 4.8% | MOLT-4 leukemia -1.41%
inactive: HCT-15 colon 62.7% | HT29 colon 21.8% | SNB-75 CNS 38.8% | SNB-19 CNS 26.1% | U251 CNS 11.2% | PC-3 prostate 33.9% | UACC-62 melanoma 25.7% | SK-MEL-28 melanoma 14.7% | EKVX NSCLC 64.2% | SN12C renal 36.2% | UO-31 renal 53.8% | TK-10 renal 35.2% | ACHN renal 48.2% | CAKI-1 renal 57.5% | A498 renal 25.9%

CC1(C)N=C(N)N=C(N)N1c1ccc(Cl)c(Cl)c1
inactive: HCT-15 colon 30.6% | HT29 colon 36.2% | SNB-75 CNS 71.2% | SNB-19 CNS 40.3% | U251 CNS 30.1% | PC-3 prostate 38.3% | SK-MEL-5 melanoma 25.2% | UACC-62 melanoma 27.4% | LOX IMVI melanoma 18.8% | SK-MEL-28 melanoma 78.6% | SK-MEL-2 melanoma 64.6% | EKVX NSCLC 52.5% | SN12C renal 27.1% | UO-31 renal 48.3% | TK-10 renal 48.5% | ACHN renal 28.4% | CAKI-1 renal 60.8% | A498 renal 99.1% | CCRF-CEM leukemia 32% | MOLT-4 leukemia 34.6%

COc1ccc(/C=N/NC(=O)Cn2c(-c3ccc(S(C)(=O)=O)cc3)nc3cc(Cl)ccc32)cc1
active: HT29 colon 3.57% | CCRF-CEM leukemia 1.56%
inactive: HCT-15 colon 17.5% | SNB-75 CNS 26.5% | SNB-19 CNS 21.6% | U251 CNS 10.4% | PC-3 prostate 18.4% | SK-MEL-5 melanoma 12.7% | UACC-62 melanoma 26.1% | LOX IMVI melanoma 30.8% | SK-MEL-28 melanoma 52.7% | SK-MEL-2 melanoma 21.2% | EKVX NSCLC 25.3% | SN12C renal 27.3% | UO-31 renal 43.2% | TK-10 renal 36.8% | ACHN renal 30.3% | CAKI-1 renal 42% | A498 renal 21.4% | MOLT-4 leukemia 12.9%
